The source of these data is PubChem BioAssay (Tox21).

Results filed as inconclusive are left out. Entries that show only a call come without a potency. Calls of active or inactive are those of the source. The call rests on the fitted dose curve; in most records, active means well fitted cell-killing curve with a large enough effect in the repeat runs; inconclusive means weak or mixed curves, or effect the other way; inactive means flat fitted curve, though single readings scatter.
Potency means the concentration at half of the fitted maximal effect.

The test is described as follows: cAMP Responsive Elements (CRE) small molecule agonists, cell-based qHTS assay: qHTS cell viability counter screen (AID 2060914). Further: nearly all actives have a fitted effect of over 50% in size. The settings on record: CRE-bla HEK293T viability, CellTiter-Glo luminescence, 5 h; series mostly up to 92.4 µM. The essentials:
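Cells are seeded and incubated 18 h, treated with compounds in DMSO for 3 h, read for the bla reporter, then given CellTiter-Glo; luminescence is measured after 30 min at room temperature.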
(qHTS replaces the single test concentration by a dilution series.)
On to `O=c1[nH]nnc2ccccc12`, for which the Potency entry is “inactive”.
As for `CN1CCN(Cc2cc(-c3ccc4[nH]c(=O)oc4c3)co2)[C@@H](c2ccc(F)cc2)C1`, the Potency entry is “inactive”.
On to `CCCCCOC(=O)CCCCC`, for which the Potency entry is “inactive”.
For `CCCNCC(O)COc1ccccc1C(=O)CCc1ccccc1` (stereo not given) the value was “inactive”; for `COc1ccc(/C(C)=C/C(=O)O)c(OC)c1`, “inactive”.
For `COC(=O)C1=C(C)NC(C)=C(C(=O)OCCCN2CCC(c3ccccc3)(c3ccccc3)CC2)C1c1cccc([N+](=O)[O-])c1` (stereo not given) the value was “inactive”; for `c1ccccc1`, “inactive”; for `O=CN1CCOCC1`, “inactive”.
In the case of `CCOC(=O)Nc1ccc2c(c1)N(C(=O)CCN1CCOCC1)c1ccccc1S2`, the Potency entry was “inactive”.
For the compound `CCN(CC)CCOc1ccc(/C(=C(\Cl)c2ccccc2)c2ccccc2)cc1`, the Potency entry was “inactive”.
For `CCN(CC)S(=O)(=O)c1ccc(C(=O)O)cc1` the value was “inactive”; for `O=C(Cl)c1cc(Cl)cc(Cl)c1`, “inactive”.
`CCCC(C)C`: the Potency entry is “inactive”.
Turning to `CCOC(=O)CN`, the Potency result is “inactive”.
In the case of `Cc1cccc(N(C)C)c1`, the Potency result is “inactive”.
As to `OCCc1ccncc1`, the Potency entry was “inactive”.
Regarding `c1ccc(C[P+](c2ccccc2)(c2ccccc2)c2ccccc2)cc1`, the Potency entry is “inactive”.
Take `COCC(=O)O[C@]1(CCN(C)CCCc2nc3ccccc3[nH]2)CCc2cc(F)ccc2[C@@H]1C(C)C`: the Potency entry is “inactive”.
For `CC[C@@H]([C@H](C)O)n1ncn(-c2ccc(N3CCN(c4ccc(OC[C@@H]5CO[C@@](Cn6cncn6)(c6ccc(F)cc6F)C5)cc4)CC3)cc2)c1=O` the value was 26.6 µM (active); for `CC(C)(C)CC(C)(C)c1ccc(OCCO)cc1`, “inactive”; for `CCCCC(CC)(CO)CO`, “inactive”.
`COCCCCCCCCOCCC[Si](C)(O[Si](C)(C)C)O[Si](C)(C)C`: the Potency result was “inactive”.
In the case of `CC1CCc2c(N3CCC(O)CC3)c(F)cc3c(=O)c(C(=O)O)cn1c23` (stereo not given), the Potency result was “inactive”.
For the compound `COCCOc1cc2cc(C(=O)NC3CCN(C(C)C)CC3)n(CC(=O)Nc3ccc(Cl)cn3)c2cn1`, the Potency entry was “inactive”.
Take `CCC(=O)/C=C/C1C(C)=CCCC1(C)C` (stereo not given): the Potency entry was “inactive”.
As to `COc1cc(C(=O)NS(=O)(=O)c2ccccc2C)ccc1Cc1cn(C)c2ccc(NC(=O)OC3CCCC3)cc12`, the Potency result is “inactive”.
For `CCCCCCCCCCCCCCOS(=O)(=O)O` the value was “inactive”; for `CC1=C(/C=C/C(C)=C/C=C/C(C)=C/C(=O)Nc2ccc(O)cc2)C(C)(C)CCC1`, “inactive”; for `O=C1Nc2ccc(Cl)cc2[C@@](C#CC2CC2)(C(F)(F)F)O1`, “inactive”.
As to `Nc1nc(N)c2nc(-c3ccccc3)c(N)nc2n1`, the Potency entry is “inactive”.
For `NCCNCCN`, the Potency entry is “inactive”.
For `COc1cc(C(C)=O)ccc1OCCCN1CCC(c2noc3cc(F)ccc23)CC1`, the Potency result was “inactive”.
Consider `COc1cc2c(cc1N)oc1ccccc12`, for which the Potency entry was “inactive”.
In the case of `C/C(=C(\CCO)SS/C(CCO)=C(\C)N(C=O)Cc1cnc(C)nc1N)N(C=O)Cc1cnc(C)nc1N`, the Potency result is “inactive”.
On to `NC(=O)N[C@@H](CCC(=O)O)C(=O)O`, for which the Potency result was “inactive”.
With `SC1CCCC1`, the Potency entry is “inactive”.
For `CN(C)CCCN(C)CCCN(C)C`, the Potency entry is “inactive”.
In the case of `CCCCCCCCOC(=O)c1cc(O)c(O)c(O)c1`, the Potency result was “inactive”.
`Nc1ccc(O)c(C(=O)O)c1`: the Potency result is “inactive”.
For `CC(C)(C)CC(C)(C)c1ccc(O)c(Cc2ccc(Cl)cc2Cl)c1` the value was 13.3 µM (active).
